This is an account of results in PubChem BioAssay (Tox21).

Each structure is given as a SMILES string. Results filed as inconclusive are left out. Some structures have more than one record in an assay (separate samples or runs), and their calls can disagree. The source made the active and inactive calls. Calls come from the whole dose curve.

Test [1] has as its target Acetylcholinesterase (Homo sapiens) (UniProt P22303). Briefly: Acetylcholinesterase (AChE) small molecule antagonists: colormetric cell-based qHTS assay (AID 1347395). Note: nearly all actives have a fitted effect of over 30% in size. Note: potency is the fitted concentration of half-maximal effect. The essentials:
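SH-SY5Y cells, plated overnight at 37 C, were exposed to compounds for 30 min at 37 C and 5% CO2. Acetylthiocholine plus DTNB was then added, and thiocholine from endogenous AChE was quantified colorimetrically after 90 min at 37 C.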
On the technique in general: In qHTS, concentration-response curves come from the screen itself.

For test [2] the target is unchanged. Briefly: Acetylcholinesterase (AChE) small molecule antagonists: enzyme-based qHTS assay (AID 1347397). Note: nearly all actives have a fitted effect of over 55% in size. Note: potency is the fitted concentration of half-maximal effect. The conditions noted are these: Potency: AChE enzyme activity inhibition; outcome: AChE enzyme activity inhibition. The essentials: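 Compound or DMSO vehicle was pin-transferred onto recombinant human AChE (50 mU/mL as dispensed) and left 30 min at room temperature. Acetylthiocholine with DTNB then started the reaction, read colorimetrically 10 min later.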

The target is the same in test [3]. Briefly: Acetylcholinesterase (AChE) small molecule antagonists: fluorescence cell-based qHTS assay (AID 1347398). Note: nearly all actives have a fitted effect of over 50% in size. Note: potency is the fitted concentration of half-maximal effect. The note with it: Potency: AChE activity; outcome: AChE activity. The essentials: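 Using neuroblastoma SH-SY5Y cells as the enzyme source, test chemicals are preincubated 30 min at 37 C; AChE-driven acetylthiocholine cleavage is then quantified by thiocholine-dependent Thiolite Green fluorescence after 40 min at room temperature.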

For test [4] the target is unchanged. Briefly: Acetylcholinesterase (AChE) small molecule antagonists: enzyme-based qHTS assay with human liver microsomes (AID 1347399). Note: nearly all actives have a fitted effect of over 60% in size. The note with it: Potency: qHTS inhibition; outcome: qHTS inhibition. The gist of the method:
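Recombinant human AChE (50 mU/mL in the enzyme mix) and human liver microsomes (0.25 mg/mL final) were preincubated with compound and NADPH (0.25 mg/mL final) for 30 min at 37 C. Acetylthiocholine/DTNB was then added; thiocholine was read colorimetrically after 10 min at room temperature.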

Chain of Acetylcholinesterase (Homo sapiens) (P22303 whole entry, looked up): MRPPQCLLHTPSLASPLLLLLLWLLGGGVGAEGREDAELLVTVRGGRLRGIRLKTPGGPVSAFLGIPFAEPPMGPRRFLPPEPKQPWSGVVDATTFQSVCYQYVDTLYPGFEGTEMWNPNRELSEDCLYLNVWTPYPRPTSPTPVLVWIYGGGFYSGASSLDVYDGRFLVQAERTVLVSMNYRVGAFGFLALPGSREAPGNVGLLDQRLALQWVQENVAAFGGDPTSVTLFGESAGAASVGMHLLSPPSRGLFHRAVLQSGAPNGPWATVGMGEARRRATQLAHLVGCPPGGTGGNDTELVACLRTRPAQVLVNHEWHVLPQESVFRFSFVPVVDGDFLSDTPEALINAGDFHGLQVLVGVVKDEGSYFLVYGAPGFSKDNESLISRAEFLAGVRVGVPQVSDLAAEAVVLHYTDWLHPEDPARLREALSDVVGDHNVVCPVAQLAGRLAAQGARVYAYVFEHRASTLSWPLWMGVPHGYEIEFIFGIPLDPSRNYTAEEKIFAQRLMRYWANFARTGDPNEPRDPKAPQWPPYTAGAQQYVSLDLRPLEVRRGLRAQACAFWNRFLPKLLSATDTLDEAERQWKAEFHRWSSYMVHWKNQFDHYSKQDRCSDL

For `CNC1(C)C2CCC(C2)C1(C)C` (configuration not stated), the Potency result in test [1], in test [2], in test [3] and in test [4] was “inactive” throughout.
As for `Cc1ccc(C(C)(C)C)cc1`, the Potency result in test [1], in test [2], in test [3] and in test [4] was “inactive” each time.
As to `Cc1cc(Br)ccc1NC(=O)CCl`, the Potency result in test [1], in test [2], in test [3] and in test [4] was “inactive” throughout.
With `C=CC(=O)OCC(Br)CBr` (configuration not stated), the Potency result in test [1], in test [2], in test [3] and in test [4] was “inactive” throughout.
In the case of `CCCCC(O)/C=C(C)/C=C/C=C/C(=O)N1CCCC1=O` (configuration not stated), the Potency entry in test [1], in test [2], in test [3] and in test [4] was “inactive” each time.
For `Cc1cc(O)c2c(c1)C(=O)c1cc(O)cc(O)c1C2=O`, the Potency result in test [1], in test [2] and in test [4] was “inactive” each time. In addition, the Potency in test [3] is 15.5 µM (active) and inactive.
Turning to `O=P(O)(OCc1ccccc1)OCc1ccccc1`, the Potency entry in test [1], in test [2], in test [3] and in test [4] was “inactive” throughout.
In the case of `CC(=O)OC/C=C(C)/C=C/C=C(C)/C=C/C1=C(C)CCCC1(C)C`, the Potency entry in test [1], in test [2], in test [3] and in test [4] was “inactive” in each case.
Take `Cc1cccc(N)n1`: the Potency result in test [1], in test [2], in test [3] and in test [4] was “inactive” throughout.
With `CC(C)COC(=O)CCCCC(=O)OCC(C)C`, the Potency entry in test [1], in test [2], in test [3] and in test [4] was “inactive” throughout.
Turning to `C=C(CC)C(=O)c1ccc(OCC(=O)O)c(Cl)c1Cl`, the Potency result in test [1], in test [2], in test [3] and in test [4] was “inactive” throughout.
Consider `O=C1c2cccc3c2[C@H](CCC3)CN1[C@@H]1CN2CCC1CC2`, for which the Potency entry in test [1], in test [2], in test [3] and in test [4] was “inactive” throughout.
For `COc1ccc2c(c1)c(CC(=O)OCC(=O)O)c(C)n2C(=O)c1ccc(Cl)cc1`, the Potency result in test [1], in test [2], in test [3] and in test [4] was “inactive” in each case.
With `CCOc1ccc(NC(C)=O)cc1`, the Potency result in test [1], in test [2], in test [3] and in test [4] was “inactive” throughout.
As to `C/C=C(\C)C=O`, the Potency entry in test [1], in test [2], in test [3] and in test [4] was “inactive” each time.
Turning to `COc1cccc2sc(N)nc12`, the Potency entry in test [1], in test [2], in test [3] and in test [4] was “inactive” throughout.
For the molecule `Cc1ccc(S(=O)(=O)NC(=O)NC2CCCCCCC2)cc1`, the Potency result in test [1], in test [2], in test [3] and in test [4] was “inactive” in each case.
Turning to `Nc1nc(Cl)cc(Cl)n1`, the Potency entry in test [1], in test [2], in test [3] and in test [4] was “inactive” each time.
`O=C(O)c1ccccc1C(=O)O`: the Potency entry in test [1], in test [2], in test [3] and in test [4] was “inactive” in each case.
As for `COC(=O)[C@H]1[C@H]2C[C@@H]3c4[nH]c5cc(OC)ccc5c4CCN3C[C@H]2C[C@@H](OC(=O)/C=C/c2ccc(O)c(OC)c2)[C@@H]1OC`, the Potency result in test [1], in test [2], in test [3] and in test [4] was “inactive” throughout.
Turning to `Nc1nc(-c2ccc([N+](=O)[O-])cc2)cs1`, the Potency result in test [1], in test [2], in test [3] and in test [4] was “inactive” throughout.
For the molecule `N#Cc1ccccc1O`, the Potency result in test [1], in test [2], in test [3] and in test [4] was “inactive” in each case.
As to `Cc1cc(C)c(S(=O)(=O)O)cc1N=Nc1cc(S(=O)(=O)O)c2ccccc2c1O`, the Potency entry in test [1], in test [2], in test [3] and in test [4] was “inactive” throughout.
For `CSCCC=O`, the Potency entry in test [1], in test [2], in test [3] and in test [4] was “inactive” each time.
Take `COc1ccc(CCC(C)=O)cc1`: the Potency entry in test [1], in test [2], in test [3] and in test [4] was “inactive” throughout.
On to `CNC(=O)c1c(I)c(NC(=O)CCCCC(=O)Nc2c(I)c(C(=O)O)c(I)c(C(=O)NC)c2I)c(I)c(C(=O)O)c1I`, for which the Potency result in test [1], in test [2], in test [3] and in test [4] was “inactive” each time.
Turning to `NNS(=O)(=O)c1ccc(Oc2ccc(S(=O)(=O)NN)cc2)cc1`, the Potency result in test [1], in test [2], in test [3] and in test [4] was “inactive” throughout.
Turning to `C[C@]12CCC(=O)C=C1CC[C@@H]1[C@@H]2[C@@H](O)C[C@@]2(C)[C@H]1CC[C@]2(O)C(=O)COC(=O)CCC(=O)O`, the Potency result in test [1], in test [2], in test [3] and in test [4] was “inactive” in each case.
Turning to `NC(=O)C(=O)N/N=C/c1ccc([N+](=O)[O-])o1`, the Potency result in test [1], in test [2], in test [3] and in test [4] was “inactive” throughout.
On to `NNC(=O)CP(=O)(c1ccccc1)c1ccccc1`, for which the Potency entry in test [1], in test [2], in test [3] and in test [4] was “inactive” throughout.
Consider `CCCCCCCCCC(=O)O`, for which the Potency result in test [1], in test [2], in test [3] and in test [4] was “inactive” each time.
For the molecule `CCCCCCCCn1sc(Cl)c(Cl)c1=O`, the Potency result in test [1], in test [2], in test [3] and in test [4] was “inactive” in each case.
Regarding `CCOC(=O)C1=NOC(c2ccccc2)(c2ccccc2)C1`, the Potency result in test [1], in test [2], in test [3] and in test [4] was “inactive” each time.
Consider `CCCCCCCCCCn1cc[n+](CCCCCCCCCC)c1C`, for which the Potency in test [1] was 79.8 µM (active); in test [2], 35.6 µM (active); in test [3], 40 µM (active). For the same molecule, the Potency result in test [4] was “inactive”.
On to `C=C(C)C(=O)OCCCCCCCCCC`, for which the Potency result in test [1], in test [2], in test [3] and in test [4] was “inactive” each time.
As to `O=C(O)c1cccc(Cl)c1Cl`, the Potency entry in test [1], in test [2], in test [3] and in test [4] was “inactive” in each case.
With `CCCNC(C)(C)COC(=O)c1ccccc1`, the Potency entry in test [1], in test [2], in test [3] and in test [4] was “inactive” each time.
Take `CN(C)CCCNCCCN(C)C`: the Potency result in test [1], in test [2], in test [3] and in test [4] was “inactive” in each case.
